Compound activity (PubChem)
Vaccinia mCherry = vaccinia inhibition (mCherry reporter) | 0.63% of 310,000 active | AID 720579 | Vaccinia virus mCherry reporter infection, fluorescence | Potency, µM (doses to about 36.5 µM), without a hit: at the top dose activity change, negative = inhibition, usual class: inhibitors; calls by dose curve; tested in A549 cells; further: nearly all actives have a fitted effect of over 35% in size
VACV Venus inh = inhibitors of vaccinia virus (Venus reporter); Potency, µM (series often up to 36.5 µM), for the others: at the top dose activity change, negative = inhibition, actives largely listed as inhibitors; 0.46% of 330,000 active; Vaccinia virus Venus reporter expression, fluorescence; AID 720580; calls by dose curve; tested in A549 cells; further: nearly all actives have a fitted effect of over 30% in size
FMDV inh = blocks foot and mouth disease virus. FMDV antiviral cell-based qHTS. Potency, µM (titrated, usually from 57.9 µM), for the others: at the highest dose activity change, negative = inhibition, hits mostly inhibitors. 1.2% of 410,000 active; calls by dose curve; tested in HEK293T cells; further: read-out not given here; nearly all actives have a fitted effect of over 45% in size
MARV entry inh = inhibitors of Marburg virus binding or cell entry. Marburg virus pseudotyped entry inhibition, cell reporter. Potency, µM (series often up to 37.8 µM), for inactives: top-dose activity change, negative = inhibition, hits mostly inhibitors. 1.8% of 300,000 active; calls by dose curve; tested in HEK293 cells
HCV inhibitor = inhibitors of hepatitis C virus infection. Huh7.5.1 HCVcc-Cre infection, luciferase reporter, 44 h. Potency, µM (series often up to 41.8 µM), for the others: at the highest dose activity change, negative = inhibition, hits mostly inhibitors. 3.4% of 340,000 active. AID 651820; active means well fitted inhibition curve with a large enough effect; inconclusive means small, poorly fitted or top-dose-only effect, or another doubt; inactive means no such curve, though single readings can be large or run the other way
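Cells seeded at 1,000/well and cultured 4 h, then compounds added followed by HCVcc-Cre virus (~0.5 moi). After 44 h further culture, luciferase substrate was added, plates held 15 min at room temperature, and luminescence read for 15 sec.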
Lassa entry inh = blocks Lassa virus binding to or entry into cells; Lassa virus pseudotype entry inhibition, cell reporter; Potency, µM (titrated, usually from 37.9 µM), inactives show top-dose activity change, negative = inhibition, most hits filed as inhibitors; 1.2% of 300,000 active; calls by dose curve; tested in HEK293 cells; further: nearly all actives have a fitted effect of over 50% in size
Numbers without * were called inactive; i = inactive; ? = inconclusive; nt = no result shown; ! = a repeat was not active; [ ] = dose if it differs, or a comment. In the library only some 5.3% were active in any assay of this set; here they are far more common. On the % scale 0 is the no-effect control and ±100 the full control effect; potency means the concentration at half of the fitted maximal effect.

SMILES | Vaccinia mCherry | VACV Venus inh | FMDV inh | MARV entry inh | HCV inhibitor | Lassa entry inh
CCN(c1ccc(C(=O)CN2C(=O)NC3(CCOc4ccccc43)C2=O)cc1)S(C)(=O)=O (centres undefined) | nt | nt | -20% | nt | 6% | nt
Cc1ccc(Cn2c(C3CCCN3c3nc(-c4cc(Cl)c(N)c(Cl)c4)cs3)nc3cc(C(=O)NCCCO)ccc32)cc1 (centres undefined) | ? | ? | 0% | nt | 1.4µM* | nt
COc1cccc(-c2csc(N3CCN(C(=S)Nc4cccc(Cl)c4)CC3)n2)c1 | i | ? | nt | ? | ? | ?
CCOC(=O)c1cnc2c(C)c(Cl)ccc2c1N1CCOCC1 | 1% | -20% | -14% | nt | ? | nt
Cc1ccc2[nH]cc(C(=O)CN3CCN(C)CC3)c2c1 | nt | nt | 13% | ? | 29% | 13%
CCOCCCN1C(=O)CN(C2CCCCCC2)C(=O)C1c1ccc(OC(C)C)c(OC)c1 (centres undefined) | -8% | -8% | -10% | nt | nt | 7%[46.1 µM]
CC(C)NC(=S)NC(=O)c1ccc(-c2ccccc2)cc1 | -24% | -16% | -25% | ? | 14µM* | -3%
Nc1ccccc1-c1ccc([N+](=O)[O-])cc1 | ? | -20% | -5% | 5.6µM* | -23% | ?
CCOc1cc(CN2CCN(c3cccc(C(F)(F)F)c3)CC2)ccc1O | nt | nt | -6% | 16µM* | -10% | -5%
COC(=O)C1=CN(c2cc(C)cc(C)c2)C=C(C(=O)OC)C1c1ccc(OC)c(O)c1 | ? | -17% | -13% | ? | ? | ?
COc1cccc(N2CCN(S(=O)(=O)c3cn(C)c(C)n3)CC2)c1 | -1% | -1% | -11% | nt | nt | ?
Cc1nc2ccc(C(=O)OC(C)C(=O)c3c(C)[nH]c4ccccc34)cc2nc1C (centres undefined) | -18% | 13% | nt | nt | nt | nt
Cn1ccc(C(=O)OCC(=O)Nc2ccccc2Cl)n1 | ? | -18% | 9% | -3%[46.1 µM] | 3.2µM* | 29%[46.1 µM]
CC(C)Cn1c(N)c(C(=O)COC(=O)CC23CC4CC(CC(C4)C2)C3)c(=O)n(C)c1=O | nt | ? | 13µM* | 8.9µM* | 6.3µM* | 1.8µM*
CCCn1nc(NC(=O)c2ccco2)c2cc3ccc(C)cc3nc21 | -28% | -15% | -6% | -9% | ? | 12%
COc1ccccc1N1CCN(C2CCCC(C)C2)CC1 (centres undefined) | i | -3% | nt | -15% | -25% | 17%
N/C(=N\c1nc2c(c(=O)[nH]1)CCC2)Nc1cccc(Cl)c1 | ? | ? | -14% | 6.3µM* | 1% | -27%
O=C(O)c1cnc(-c2ccccc2)nc1Oc1ccccc1 | i | -9% | -4% | 8%[46.1 µM] | 3.5µM* | 9%
COc1cccc(N2CCN(Cc3nc4scc(-c5ccccc5)c4c(=O)[nH]3)CC2)c1 | ? | ? | ? | ? | 13µM* | ?
O=C1CCCN1CCCNCCCn1cnc2c(OCc3ccccc3)ncnc21 | i | -12% | ? | nt | -3%[8.37 µM] | nt
COc1ccccc1N1CCN(CC(O)COc2cccc3ccccc23)CC1 (centres undefined) | -13% | -14% | -17% | ? | -39% | 21µM*!
CCN(CC)CCOC(=O)/C=C/c1ccccc1 | nt | nt | -5% | 2% | 7% | nt
CCn1nc(C)cc1C(=O)NCC1Cc2cc(C)cc(-c3ccccc3C(=O)OC)c2O1 (centres undefined) | 0% | -15% | -13% | nt | nt | nt
COc1ccc(NC(=O)c2ccc(-c3ccccc3)cc2)cc1S(=O)(=O)N1CCOCC1 | ? | -29% | 3.5µM* | -8%[46.1 µM] | ? | -3%
COc1ccc(NC(=O)C(CC(C)C)NC(=O)C2CCCCC2)c(OC)c1 (centres undefined) | -1% | -8% | 316µM*! | -9%[46.1 µM] | -6% | -9%[46.1 µM]
O=[N+]([O-])c1ccc(-c2nc(Nc3cccc(O)c3)c3ccccc3n2)cc1 | nt | nt | ? | nt | 6.3µM* | nt
CCc1ccc(C2c3c(-c4cc(C)ccc4O)n[nH]c3C(=O)N2Cc2cccnc2)cc1 (centres undefined) | -10% | -10% | ? | 13µM* | nt | ?
O=C(/C=C/c1ccc([N+](=O)[O-])s1)N1CCCCC1 | ? | 14µM* | 4% | 8.9µM* | ? | ?
COc1ccc(C2=NCC(CSc3nnc(-c4ccc5c(c4)OCO5)o3)S2)cc1 (centres undefined) | nt | nt | ? | ? | ? | 9%
